This note sets out measurements from PubChem BioAssay (NCI).

SMILES strings stand for the structures. About 79,000 compounds went through this panel and 15% of them were active in at least one assay; those are over-represented in the sample as a whole. A number with no mark means an inactive call. Calls of active or inactive are those of the source. Rule as the data show it: active = growth inhibition above about 70%; inactive = the rest.

The experiment in a line: NCI Yeast Anticancer Drug Screen. Data for the rad18 strain (AID 177). Conditions: S. cerevisiae rad18 mutant growth inhibition, active compounds read high. On the procedure:
Growth inhibition of yeast strains with defined genetic alterations is measured as a screen for potential anti-cancer activity. Selected strains with alterations in DNA damage repair or cell cycle control were exposed to compounds and growth inhibition was measured relative to vehicle treated controls. The strain used in this assay is rad18

With `c1cc2c(cc1C1OC[C@H]3[C@@H](c4ccc5c(c4)OCO5)OC[C@@H]13)OCO2` (stereo not given in full), the growth inhibition was -10% (at 1.2 µM); -6% (at 3.7 µM); -4% (at 11.0 µM); -8% (at 33.0 µM); -11% (at 100.0 µM).

For the compound `COC1C(O)C(C)OC(OC2C(Oc3cccc4c(O)c5c(=O)oc6ccc(C)c7c(=O)oc(c34)c5c67)OC(C)C(O)C2O)C1O` (stereo not given), the growth inhibition runs as follows: (at 1.2 µM) 6%; (at 3.7 µM) 3%; (at 11.0 µM) 17%; (at 33.0 µM) 21%; (at 100.0 µM) 16%.

In the case of `COc1cc2ccccc2c2cc([N+](=O)[O-])oc12`, the growth inhibition is 96% (active) (at 1.2 µM); 96% (active) (at 3.7 µM); 95% (active) (at 11.0 µM); 94% (active) (at 33.0 µM); 88% (active) (at 100.0 µM).

Turning to `O=C(O)C1C2c3ccccc3C(c3ccccc32)C1C(=O)O` (stereo not given), the growth inhibition was -4% (at 1.2 µM); -2% (at 3.7 µM); -1% (at 11.0 µM); -2% (at 33.0 µM); 6% (at 100.0 µM).

With `CCOP(=S)(S)OCC.[Pd]`, the growth inhibition by setting is: (at 1.2 µM) 15%; (at 3.7 µM) 86% (active); (at 11.0 µM) 98% (active); (at 33.0 µM) 96% (active); (at 100.0 µM) 93% (active).

Consider `CC(C)(C)c1cc([N+](=O)[O-])cc([N+](=O)[O-])c1O`, for which the growth inhibition is, setting by setting: (at 1.2 µM) -30%; (at 3.7 µM) -13%; (at 11.0 µM) -18%; (at 33.0 µM) 17%; (at 100.0 µM) 30%.

In the case of `O=C(O)C1C2CCC(C2)C1c1ccccc1` (stereo not given), the growth inhibition runs as follows: (at 1.2 µM) 0%; (at 3.7 µM) -1%; (at 11.0 µM) -5%; (at 33.0 µM) 1%; (at 100.0 µM) 47%.

In the case of `C/C(=N\O)c1ccc2ccc3ccccc3c2c1`, the growth inhibition runs as follows: (at 1.2 µM) 5%; (at 3.7 µM) 13%; (at 11.0 µM) 52%; (at 33.0 µM) 92% (active); (at 100.0 µM) 94% (active).
